From PubChem BioAssay AID1159580 (chemical genetic matrix, 2015)
In all, about 5,500 compounds went through this assay and about 2,000 (36%) were called active. Not shown: some 18% with an inconclusive outcome. No stated cut-off is given here; in the data, active means normalized growth mostly below about 0.91 (no sharp cut-off); inconclusive means no clear call, values can overlap the other calls; inactive means mostly above about 0.92. Some of the results follow.

Assay: chemical genetic growth profiling, strain panel (AID 1159580);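 further: tested at 20 µM; growth read once vehicle control cultures reached saturation at 30 °C; 1 = growth at the plate median or of vehicle wells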
Conditions: growth OD

Measured: normalized growth

O=C1[C@H](CCC(O)c2ccc(F)cc2)[C@@H](c2ccc(O)cc2)N1c1ccc(F)cc1 (some centres not stated)
inactive: S. cerevisiae deletion strains, locus YJR075W, strain HOC1, stronger effect = lower value 0.986 | S. cerevisiae deletion strains, locus YKL009W, strain mrt4, stronger effect = lower value 0.944 | S. cerevisiae deletion strains, locus YKL068W, stronger effect = lower value 0.989 | S. cerevisiae deletion strains, locus YKL085W, strain MDH1 (second series), stronger effect = lower value 0.983 | S. cerevisiae deletion strains, locus YKL085W, strain MDH1, stronger effect = lower value 0.983 | S. cerevisiae deletion strains, locus YKL160W, strain elf1, stronger effect = lower value 0.974 | S. cerevisiae deletion strains, locus YKL190W, strain CNB1, stronger effect = lower value 0.995 | S. cerevisiae deletion strains, locus YKR001C, strain vps1, stronger effect = lower value 0.968 | S. cerevisiae deletion strains, locus YKR026C, strain gcn3, stronger effect = lower value 0.961 | S. cerevisiae deletion strains, locus YKR091W, strain srl3, stronger effect = lower value 0.977 | S. cerevisiae deletion strains, locus YLL001W, strain dnm1, stronger effect = lower value 0.937 | S. cerevisiae deletion strains, locus YLL026W, stronger effect = lower value 0.977 | S. cerevisiae deletion strains, locus YLL041C, strain sdh2, stronger effect = lower value 0.967 | S. cerevisiae deletion strains, locus YLR027C, strain aat2, stronger effect = lower value 0.98 | S. cerevisiae deletion strains, locus YLR039C, strain RIC1, stronger effect = lower value 0.995 | S. cerevisiae deletion strains, locus YLR058C, strain SHM2, stronger effect = lower value 0.982 | S. cerevisiae deletion strains, locus YLR102C, strain apc9, stronger effect = lower value 0.972 | S. cerevisiae deletion strains, locus YLR113W, strain HOG1, stronger effect = lower value 1 | S. cerevisiae deletion strains, locus YLR221C, strain rsa3, stronger effect = lower value 0.986 | S. cerevisiae deletion strains, locus YLR258W, strain gsy2, stronger effect = lower value 0.972 | S. cerevisiae deletion strains, locus YLR262C, strain YPT6 (second series), stronger effect = lower value 0.988 | S. cerevisiae deletion strains, locus YLR262C, strain YPT6, stronger effect = lower value 0.978 | S. cerevisiae deletion strains, locus YLR268W, strain sec22, stronger effect = lower value 0.96 | S. cerevisiae deletion strains, locus YLR320W, strain mms22, stronger effect = lower value 0.975 | S. cerevisiae deletion strains, locus YLR330W, strain CHS5, stronger effect = lower value 0.988 | S. cerevisiae deletion strains, locus YLR342W, strain FKS1 (second series), stronger effect = lower value 1.01 | S. cerevisiae deletion strains, locus YLR342W, strain FKS1, stronger effect = lower value 0.973 | S. cerevisiae deletion strains, locus YLR357W, strain rsc2, stronger effect = lower value 0.978 | S. cerevisiae deletion strains, locus YLR370C, strain arc18, stronger effect = lower value 0.967 | S. cerevisiae deletion strains, locus YLR371W, strain rom2, stronger effect = lower value 0.971 | S. cerevisiae deletion strains, locus YLR384C, strain iki3, stronger effect = lower value 0.976 | S. cerevisiae deletion strains, locus YLR418C, strain cdc73, stronger effect = lower value 0.948 | S. cerevisiae deletion strains, locus YML016C, strain PPZ1, stronger effect = lower value 0.989 | S. cerevisiae deletion strains, locus YML032C, strain rad52, stronger effect = lower value 0.979 | S. cerevisiae deletion strains, locus YML120C, strain ndi1, stronger effect = lower value 0.968 | S. cerevisiae deletion strains, locus YML124C, strain tub3, stronger effect = lower value 0.977 | S. cerevisiae deletion strains, locus YMR058W, strain fet3, stronger effect = lower value 0.977 | S. cerevisiae deletion strains, locus YMR078C, strain ctf18, stronger effect = lower value 0.968 | S. cerevisiae deletion strains, locus YMR125W, strain sto1, stronger effect = lower value 0.971 | S. cerevisiae deletion strains, locus YMR129W, stronger effect = lower value 0.962 | S. cerevisiae deletion strains, locus YMR205C, strain PFK2, stronger effect = lower value 0.944 | S. cerevisiae deletion strains, locus YMR223W, strain ubp8, stronger effect = lower value 0.987 | S. cerevisiae deletion strains, locus YMR231W, strain pep5, stronger effect = lower value 0.994 | S. cerevisiae deletion strains, locus YMR263W, strain SAP30, stronger effect = lower value 0.997 | S. cerevisiae deletion strains, locus YMR307W, strain GAS1, stronger effect = lower value 0.976 | S. cerevisiae deletion strains, locus YNL067W, strain RPL9B, stronger effect = lower value 1 | S. cerevisiae deletion strains, locus YNL071W, strain lat1, stronger effect = lower value 0.984 | S. cerevisiae deletion strains, locus YNL128W, strain TEP1, stronger effect = lower value 0.994 | S. cerevisiae deletion strains, locus YNL153C, strain GIM3, stronger effect = lower value 0.995 | S. cerevisiae deletion strains, locus YNL183C, strain NPR1, stronger effect = lower value 0.961 | S. cerevisiae deletion strains, locus YNL209W, strain ssb2, stronger effect = lower value 0.99 | S. cerevisiae deletion strains, locus YNL233W, strain BNI4, stronger effect = lower value 0.984 | S. cerevisiae deletion strains, locus YNL248C, strain rpa49, stronger effect = lower value 0.965 | S. cerevisiae deletion strains, locus YNL250W, strain rad50, stronger effect = lower value 0.974 | S. cerevisiae deletion strains, locus YNL271C, strain bni1, stronger effect = lower value 0.968 | S. cerevisiae deletion strains, locus YNL298W, strain CLA4, stronger effect = lower value 0.961 | S. cerevisiae deletion strains, locus YNL307C, strain MCK1, stronger effect = lower value 0.961 | S. cerevisiae deletion strains, locus YNL322C, strain KRE1 (second series), stronger effect = lower value 0.971 | S. cerevisiae deletion strains, locus YNL322C, strain KRE1, stronger effect = lower value 0.994 | S. cerevisiae deletion strains, locus YNR049C, strain mso1, stronger effect = lower value 0.962 | S. cerevisiae deletion strains, locus YNR052C, strain pop2, stronger effect = lower value 0.973 | S. cerevisiae deletion strains, locus YOL006C, strain TOP1, stronger effect = lower value 0.908 | S. cerevisiae deletion strains, locus YOL012C, strain htz1 1.05 | S. cerevisiae deletion strains, locus YOL147C, strain pex11, stronger effect = lower value 0.975 | S. cerevisiae deletion strains, locus YOR001W, strain rrp6, stronger effect = lower value 0.967 | S. cerevisiae deletion strains, locus YOR061W, strain CKA2, stronger effect = lower value 0.984 | S. cerevisiae deletion strains, locus YOR069W, strain VPS5, stronger effect = lower value 0.987 | S. cerevisiae deletion strains, locus YOR070C, strain gyp1, stronger effect = lower value 0.982 | S. cerevisiae deletion strains, locus YOR080W, strain dia2, stronger effect = lower value 0.956 | S. cerevisiae deletion strains, locus YOR083W, strain WHI5, stronger effect = lower value 0.967 | S. cerevisiae deletion strains, locus YOR106W, strain vam3, stronger effect = lower value 0.918 | S. cerevisiae deletion strains, locus YOR136W, strain idh2, stronger effect = lower value 0.979 | S. cerevisiae deletion strains, locus YOR144C, strain elg1, stronger effect = lower value 0.968 | S. cerevisiae deletion strains, locus YOR184W, strain ser1, stronger effect = lower value 0.972 | S. cerevisiae deletion strains, locus YOR231W, strain MKK1, stronger effect = lower value 0.961 | S. cerevisiae deletion strains, locus YOR265W, strain rbl2, stronger effect = lower value 0.976 | S. cerevisiae deletion strains, locus YOR270C, strain vph1, stronger effect = lower value 0.801 | S. cerevisiae deletion strains, locus YOR290C, strain snf2, stronger effect = lower value 0.987 | S. cerevisiae deletion strains, locus YOR316C, strain cot1, stronger effect = lower value 0.966 | S. cerevisiae deletion strains, locus YPL051W, strain arl3, stronger effect = lower value 0.991 | S. cerevisiae deletion strains, locus YPL055C, strain LGE1, stronger effect = lower value 0.998 | S. cerevisiae deletion strains, locus YPL078C, strain atp4, stronger effect = lower value 0.908 | S. cerevisiae deletion strains, locus YPL106C, strain sse1, stronger effect = lower value 1 | S. cerevisiae deletion strains, locus YPL240C, strain hsp82, stronger effect = lower value 0.994 | S. cerevisiae deletion strains, locus YPL241C, strain CIN2, stronger effect = lower value 0.996 | S. cerevisiae deletion strains, locus YPL256C, strain CLN2, stronger effect = lower value 0.97 | S. cerevisiae deletion strains, locus YPR119W, strain clb2, stronger effect = lower value 0.984 | S. cerevisiae deletion strains, locus YPR141C, strain kar3, stronger effect = lower value 0.956 | S. cerevisiae deletion strains, locus YPR163C, strain tif3, stronger effect = lower value 0.962 | S. cerevisiae deletion strains, locus YPR167C, strain met16, stronger effect = lower value 0.966 | S. cerevisiae deletion strains, strain wtn01, stronger effect = lower value 0.971 | S. cerevisiae strains, strain wild type, stronger effect = lower value 1.01
